± gives the standard deviation of the averaged measurements.
What follows are compounds tested on Listeria monocytogenes 10403S (assay: growth inhibition relative to ceftriaxone-alone control; higher = stronger potentiation of ceftriaxone growth inhibition). Settings: 10 µM; ceftriaxone 1 ug/ml; 12 h.
With COc1cc(Nc2ncc(F)c(Nc3ccc4c(n3)N(COP(=O)(O)O)C(=O)C(C)(C)O4)n2)cc(OC)c1OC [R788 (Fostamatinib)] the growth inhibition was 12.5 ± 9.9%.
COc1cc2ncn(-c3cc(O[C@@H](C)c4ccccc4Cl)c(C(N)=O)s3)c2cc1OC was tested, and the growth inhibition was -12.3 ± 4.7%.
For CCn1c(-c2nonc2N)nc2cncc(C(=O)NCCNC)c21, the growth inhibition was -6.44 ± 0.39%.
Cn1cnc(N)c2ncnc1-2 [3-Methyladenine] showed a growth inhibition of 4.53 ± 5.3%.
For CN(C)c1ccc2c(c1)/C(=C/Nc1ccc(S(N)(=O)=O)cc1)C(=O)N2, the growth inhibition was 1.99 ± 14%.
NC1(Cc2ccc(Cl)cc2)CCN(c2ncnc3[nH]ccc23)CC1 gave a growth inhibition of 35 ± 20%.
In the case of CN1CCN(c2nc(C3=C(c4c[nH]c5ccccc45)C(=O)NC3=O)c3ccccc3n2)CC1 [Sotrastaurin (AEB071)], the growth inhibition is reported as 44.8 ± 28%.
Fc1ccc(-c2ncn(C3CCNCC3)c2-c2ccnc(Oc3ccc(Oc4ccccc4)cc3)n2)cc1 gave a growth inhibition of 12.2 ± 24%.
Fc1ccc(-c2cc(-c3c[nH]nc3-c3ccccn3)ccn2)cc1 was tested, and the growth inhibition was -6.8 ± 13%.
COc1cc(N2CCN(C(C)C)CC2)ccc1Nc1nc(Nc2ccc(F)cc2C(N)=O)c2cc[nH]c2n1 was tested, and the growth inhibition was -11.9 ± 7%.
COc1cc(/C=N/Nc2ncnc3c2cnn3C(C)C)ccc1O gave a growth inhibition of -1.18 ± 2.2%.
Work on O=C(O)[C@]1(Cc2cccc(Nc3nccs3)n2)CC[C@@H](Oc2cccc(Cl)c2F)CC1 yielded a growth inhibition of 89.4 ± 3%.
CC(C)(C)c1cc(/C=C(\C#N)C(N)=S)cc(C(C)(C)C)c1O [Tyrphostin AG 879 (AG 879)] gave a growth inhibition of 72.8 ± 30%.
In the case of Clc1ccc(CNc2nccc(-c3cnn4ncccc34)n2)cc1, the growth inhibition is reported as -1.66 ± 1.6%.
O=C1Nc2ccc(-c3cccnc3)cc2C1=Cc1cc(Br)c(O)c(Br)c1 was tested, and the growth inhibition was 22.1 ± 2.9%.

Source: the supplement of paper PMC5641865, “A screen for kinase inhibitors identifies antimicrobial imidazopyridine aminofurazans as specific inhibitors of the Listeria monocytogenes PASTA kinase PrkA” (The Journal of Biological Chemistry, 2017)
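Further: End-point A600 read in BHI broth at 37 °C with 2% DMSO, inhibition computed as (1 − OD with compound plus ceftriaxone ÷ OD with ceftriaxone only) × 100.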
